Source: PubChem
KB-3-1 cytotox: kills parental KB-3-1 adenocarcinoma cells; AID 1347075; actives 1.4% (n = 400,000); Potency, µM (series often up to 46.1 µM), most hits filed as cytotoxic; KB-3-1 viability, CellTiter-Glo ATP luminescence, 72 h; note: % is set by controls: 0 for no effect and ±100 for the full control effect; nearly all actives have a fitted effect of over 60% in size
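KB-3-1 parental drug-naive adenocarcinoma cells in DMEM/10% FBS, incubated 72 h at 37 C with pin-transferred compounds across a concentration series. Viability by CellTiter-Glo luminescence; concentration-response curves fitted after normalization.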
KB-V1 MDR tox: KB-V1 MDR subline cytotoxicity; KB-V1 MDR cells viability, CellTiter-Glo, 72 h; Potency, µM (titrated, usually from 46.1 µM), hits mostly cytotoxic; actives 3.4% (n = 400,000); AID 1347076; note: % is set by controls: 0 for no effect and ±100 for the full control effect; nearly all actives have a fitted effect of over 60% in size
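KB-V1 cells (P-gp-expressing MDR subline of KB-3-1) in phenol-red-free DMEM with 10% FBS were exposed to library compounds over a concentration series for 72 h at 37 degrees C. Viability read by CellTiter-Glo luminescence; concentration-effect curves fitted after normalization.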
PINK1 expr mod: modulators of PINK1 expression; PINK1 immunofluorescence, high-content cytometry, 24 h; Potency, µM (titrated, usually from 76.6 µM), for inactives: at the top dose activation (PINK1 increase), usual class: activators; actives 0.2% (n = 410,000); AID 624263; active = well fitted activation curve with a large enough effect; inconclusive = small, poorly fitted or top-dose-only effect; cell line not stated here; note: % of control where 0% means no effect; nearly all actives have a fitted effect of over 65% in size
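Readout is PINK1 immunofluorescence, quantified alongside mitochondrial, cell and nuclear markers by laser-scanning microplate cytometry. Cells from a stable line were exposed to compound titrations (5 concentrations) for 24 hours, with CCCP controls.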
MCF10A rerep: inducers of DNA re-replication in MCF 10A breast cells | actives 2.9% (n = 350,000) | AID 624296 | MCF 10A DNA re-replication, Hoechst nuclear intensity, 48 h | Potency, µM (titrated, usually from 46.1 µM), without a hit: at the top dose activity, positive = re-replication, most hits filed as activators; note: % of control where 0% means no effect; nearly all actives have a fitted effect of over 50% in size
PTAP TSG101 blk: blocks PTAP/TSG101 interaction to inhibit HIV-1 budding | AID 493005 | Q99816 | Fluorescence polarization, FITC-PTAP peptide / Tsg101 binding | 340,000 tested, under 10 active | Potency, µM (series often up to 115 µM), for the others: at the top dose activity change, negative = inhibition, hits mostly inhibitors; active = well fitted inhibition curve with a large enough effect in the main read-out, with a control signal flat, not every such curve was filed as active; inconclusive = small, poorly fitted or top-dose-only effect, or effect the other way, or a change in a side signal; inactive = no such curve, though single readings can be large or run the other way; note: % of control where 0% means no effect
Target sequence (Q99816 whole entry, looked up): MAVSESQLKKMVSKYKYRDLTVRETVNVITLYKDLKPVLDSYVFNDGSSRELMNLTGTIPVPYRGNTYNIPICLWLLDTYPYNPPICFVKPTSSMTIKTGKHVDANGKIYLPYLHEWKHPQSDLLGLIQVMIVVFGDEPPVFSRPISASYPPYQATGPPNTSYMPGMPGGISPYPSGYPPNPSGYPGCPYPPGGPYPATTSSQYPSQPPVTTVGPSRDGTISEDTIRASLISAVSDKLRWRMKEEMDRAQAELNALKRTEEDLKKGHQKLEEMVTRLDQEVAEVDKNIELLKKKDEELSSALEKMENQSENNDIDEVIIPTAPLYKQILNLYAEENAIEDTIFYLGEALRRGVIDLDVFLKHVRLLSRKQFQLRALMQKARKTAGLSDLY
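Compounds were pin-transferred onto Tsg101 binding domain (10 uM final) in HEPES pH 7.5 buffer, then FITC-PTAP peptide was added at 50 nM final. After 20 min at RT, polarization reported peptide displacement across a qHTS concentration series.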
SW480 rereplic: inducers of DNA re-replication in SW480 colon cancer cells. AID 624297. actives 1.8% (n = 340,000). SW480 DNA re-replication, Hoechst DNA content imaging, 48 h. Potency, µM (doses to about 46.1 µM), for the others: top-dose re-replication activation, actives largely listed as activators; note: % of control where 0% means no effect; nearly all actives have a fitted effect of over 55% in size
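Compounds, transferred as 23 nL by pin tool, were incubated with cells for 48 hr; DNA content per nucleus was then quantified by Hoechst staining and fluorescence plate imaging.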
An asterisk follows results filed as active; i = inactive; ? = inconclusive; . = no result shown; ! = a repeat was not active; [ ] = remark or other dose. Only some compounds are listed: those with a hit (about 6.8% of all), similar ones and a draw of the others. Unless noted, calls come from the whole dose curve; as a rule, active = well fitted curve in the direction sought with a large enough effect; inconclusive = small, poorly fitted or top-dose-only effect, or another doubt; inactive = no such curve, though single readings can be large; an effect the other way counts as inactive or inconclusive. Potency is the fitted concentration of half-maximal effect.

SMILES	KB-3-1 cytotox	KB-V1 MDR tox	PINK1 expr mod	MCF10A rerep	PTAP TSG101 blk	SW480 rereplic
O=S(=O)(Nc1ccc(Cc2ccncc2)cc1)c1ccc(Br)s1	?	15µM*	-3%	?	-5%	5%
NNC(=O)c1ccc(N2CCc3ccccc32)c([N+](=O)[O-])c1	i	i	-1%	?	0%	-2%
Cc1c(C(=O)N2CC(C)OC(C)C2)sc2nc(-c3ccc(F)cc3)cn12 (stereo not drawn)	?	8.2µM*	6%	-8%	1%	-3%
O=[N+]([O-])c1cc(Br)c(O)c(C=Nc2ccc(N3CCOCC3)cc2)c1	i	i	3%	?	1%	12%
O=C(c1ccc(Cn2cc(Br)cn2)cc1)N1CCN(c2ccccc2)CC1	i	i	?	21µM*	-1%	15µM*
CC(=O)Nc1nc(CC(C)C)cc2c1c(=O)oc1ccccc12	i	i	0%	-8%	-6%	0%
O=C(C(Sc1ccccc1)c1ccccc1)N1CCOCC1 (stereo not drawn)	i	18µM*	2%	-6%	-2%	?
CC(=O)C1=CCC(c2cccc3ccccc23)N(S(=O)(=O)c2ccc(C)cc2)C1 (stereo not drawn)	?	10µM*	1%	.	.	.
Cc1nc2c(sc3nc(N4CCOCC4)c4c(c32)CC(C)(C)OC4)c(-c2ccccc2)c1C(=O)O	i	i	0%	2.9µM*	2%	21µM*
COc1ccc(CNC(=O)Nc2ccc(OC)cc2)cc1	i	i	-1%[38.3 µM]	18µM*	-3%	?
CCCCc1nc2n[nH]c(N)c2c2c1CCC2	?	0.65µM*	2%	1%	-2%	4%
COc1cc(/C=C2/CCC/C(=C\c3cc(O)c(OC)c(Cl)c3)C2=O)cc(Cl)c1O	?	8.2µM*	0%	2.1µM*	-12%	6.5µM*
Cc1cc(/C=C(\C#N)c2nc3ccccc3[nH]2)c(C)n1C	?	5.2µM*	7%	9%	-3%	?
CC(C)=CCn1c2ccc(NC(=O)NCc3ccc(F)cc3)cc2c(=O)n1C	4.6µM*	i	5%	.	.	.
Cc1ccccc1N(C(=O)Cc1c[nH]c2ccccc12)C(C(=O)NC1CCCCC1)c1ccco1 (stereo not drawn)	i	?	4%	?	-2%	-6%
CC1(C)CC(N2CCN(c3ccccc3)CC2)=CC(=[N+]2CCCC2)C1	12µM*	i	-3%[38.3 µM]	2%	-16%	3%
CCCCn1c(=N)n(CC(O)COc2ccc(C)cc2)c2ccccc21 (stereo not drawn)	18µM*	?	.	5%	-2%	22%
O=C(NCCN1C(=O)S/C(=C\c2ccc(Cl)cc2Cl)C1=O)C1=COCCO1	?	?	8%	13µM*	-1%	?
Nc1ccc(C(=O)N/N=C/c2cn(Cc3ccccc3)c3ccccc23)cc1	?	29µM*	0%	-1%	0%	-3%
Cc1noc(C)c1S(=O)(=O)N1CCCC(C(=O)Nc2ccc(C(C)C)cc2)C1 (stereo not drawn)	i	i	0%	.	.	.
CCOC(=O)c1c(CN2CCCCC2)oc2ccc(OC)cc12	i	9.2µM*!	0%[38.3 µM]	20%	-4%	-3%
CC(C)Nc1nnc(SCC(=O)Nc2sccc2C#N)s1	i	i	3%	-2%	-4%	-6%
CCOCCCNC(=O)c1cc(Sc2ccc(F)cc2)nc2ccccc12	i	21µM*	5%	?	4%	1%
CCC1CN(C(=O)N2CCC(C(=O)NCc3ccc(N(C)C)cc3)CC2)c2ccccc2O1 (stereo not drawn)	.	.	2%	.	.	.
Cc1cccc(NC(=O)c2onc3c2CCCC3)c1C	?	i	-1%	18%	-3%	3%
SMILES	KB-3-1 cytotox	KB-V1 MDR tox	PINK1 expr mod	MCF10A rerep	PTAP TSG101 blk	SW480 rereplic
O=C(NCC1CC1(Cl)Cl)Nc1ccc(Cl)c(Cl)c1 (stereo not drawn)	?	?	?	18µM*	1%	?
CC#CCOC(=O)c1c(C)nc2sc3c(c2c1N)CCC(O)C3 (stereo not drawn)	?	12µM*	7%	?	-3%	-55%
Cc1cc2c(cc1NS(=O)(=O)c1ccc(Br)cc1)n(C)c(=O)c(=O)n2C	i	i	3%	.	.	.
COCCNc1nc(SCC(=O)N2CCN(c3ccccc3)CC2)nc2ccccc12	i	9.2µM*	7%[38.3 µM]	-4%	.	-1%
Cc1ccc(-n2nc3c(=O)n(CCCC(=O)NCc4ccc(F)cc4)nc(C)c3c2C)cc1	i	i	0%	16%	-4%	-39%
Cc1ccc2c(c1)N(CC(=O)NC1CCC(C)CC1)C(=O)CO2 (stereo not drawn)	i	i	4%	3%	-3%	-5%
CCCC(=O)N1CCN(c2nc3ccc(F)cc3s2)CC1	.	.	1%	.	.	.
O=C1CN(C(=O)CSc2nc3cc(Cl)ccc3c(=O)n2Cc2ccccc2)c2ccccc2N1	i	i	7%	5%	-5%	0%
CCOc1ccccc1Nc1nnc(SCc2nnc(-c3cc(OC)c(OC)c(OC)c3)o2)s1	i	?	0%	?	-3%	0%
Cc1ccc2oc(C(=O)N(C)Cc3ccc(C)o3)c(C)c2c1	i	i	8%	23µM*	-3%	?
Cc1ccc(CN2C(=O)c3ccccc3C2c2nnnn2-c2ccc3c(c2)OCCO3)cc1 (stereo not drawn)	?	i	4%	.	.	.
CC(C)(C)Cc1c(-c2ccc(Br)cc2)nc2ccc(Br)cn12	i	i	40µM*	.	.	.
CCOC(=O)c1c(C)[nH]c(C(=O)OCC(=O)N2CCc3ccccc32)c1C	i	i	1%	3%	3%	-4%
CC(C)C(=O)Nc1nnc(Cc2c[nH]c3ccccc23)s1	i	i	4%	8.2µM*	0%	?
CCOC(=O)Cc1ccc(NS(=O)(=O)c2ccc(SC)cc2)cc1	i	i	-3%	2%	-2%	-4%
CCCCCCCCOc1ccccc1C(=O)Nc1ccc(C(=O)OCC[N+](C)(CC)CC)cc1	.	.	.	27µM*	.	-2%
